Reference: PubChem BioAssay (NCATS)
Records with an inconclusive call do not appear. Values without a mark were called inactive. Calls follow the shape of the dose curve; as a rule, active = well fitted inhibition curve with a large enough effect; inconclusive = small, poorly fitted or top-dose-only effect; inactive = flat fitted curve, though single readings scatter.

target: Calcium and integrin-binding protein 1 (Homo sapiens) (UniProt Q99828); assay: Primary qHTS for Identification of Calcium Integrin Binding Protein 1 (CIB1) Competitor (AID 1508620); conditions: CIB1-GST / FITC-alphaIIb peptide fluorescence polarization; series mostly up to 114 µM; activity change, negative = inhibition: at the top concentration;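 also: GST tagged CIB1 binding a fluorescein labelled alphaIIb integrin peptide tracer; top concentration of the series differs between compounds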
Sequence (Q99828 whole entry, looked up): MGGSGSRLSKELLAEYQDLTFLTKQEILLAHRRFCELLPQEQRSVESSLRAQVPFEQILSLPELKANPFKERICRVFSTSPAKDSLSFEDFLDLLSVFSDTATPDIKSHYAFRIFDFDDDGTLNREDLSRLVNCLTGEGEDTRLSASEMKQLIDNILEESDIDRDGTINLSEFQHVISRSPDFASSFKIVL
How it was run: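 Fluorescence polarization competition: CIB1-GST (1 uM final) preincubated with compound 15 min at room temperature, then FITC-labeled alphaIIb peptide (100 nM final) added for another 15 min. Polarization read at Ex 480/Em 540.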
% is scaled to controls: 0 for no effect and ±100 for the full control effect.

Compound | activity change, negative = inhibition
Cc1c(C(=O)OCC2CC2)[nH]c2c1C(=O)CC(c1ccco1)C2 (configuration not stated) | -14.1%
CC(=O)Nc1sc2c(c1-c1ccc(C(F)(F)F)cc1)CCNC2 | 3.18%
O=C(O)c1cccc(-c2noc(-c3ccccc3C(F)(F)F)n2)c1 | -2.68%
O=S1(=O)N=C(Oc2cccc(C(F)(F)F)c2)c2ccccc21 | -0.689%
NC(=O)C1CCN(c2nc(-c3cccc(F)c3)cs2)CC1 | 3.29%
COc1cccc(-c2csc3ncnc(Sc4nnnn4C)c23)c1 | 5.53%
COc1ccc(NC(=O)c2cccnc2C)cc1S(=O)(=O)Nc1ccc(Br)cc1 | -1.18%
COc1ccc(Cl)cc1S(=O)(=O)N1CCN(S(=O)(=O)c2ccc3c(c2)OCCO3)CC1 | -1.38%
CCOC(=O)C1CCN(C(=O)C(C)(C)NC(=O)Nc2cccc(C(=O)OC)c2)CC1 | -16.4%
COc1ccc(C2Nc3ccccc3C(=O)N2Cc2ccccn2)cc1COc1c(C)cccc1C (configuration not stated) | -3.34%
O=C(O)c1ccc(S(=O)(=O)N[C@H](Cc2ccc(O)cc2)C(=O)O)cc1 | -19.4%
Cc1ccc(-c2ccc(CNc3nc(-c4ccccc4C(C)C)nc4ccsc34)cc2)cn1 | -0.0866%
N=c1c2c(ncn1CCN1CCOCC1)Oc1ccc3ccccc3c1C2c1ccccc1 (configuration not stated) | 0.14%
Cc1cc(C)nc(NC(=S)N2CCN(c3cc(Cl)cc(Cl)n3)CC2)c1 | -1.49%
Cc1cc(C)n2ncc(C(=O)NC(C)C)c2n1 | -0.15%
COC(=O)c1cc2c(s1)c1cnn(Cc3ccccc3F)c(=O)c1n2C | 4.03% [at 57.7 µM]
O=C1CCCC2=C1C(c1ccc(Cl)cc1)N=C(Nc1nc3ccccc3o1)N2 (configuration not stated) | 5.04%
Oc1ccc(CNc2cccc(C(F)(F)F)c2)c2cccnc12 | 15%
O=[N+]([O-])c1ccccc1CSc1nc2ncc(Br)cc2[nH]1 | 1.76%
CC(=O)NC(c1cccs1)c1cc(F)c2cccnc2c1O (configuration not stated) | -16.3%
COc1ccc2c(c1)Oc1nc(-c3ccc(C)cc3)nc(SCC(=O)Nc3cccc(C(=O)O)c3)c1C2 | 0.615%
Oc1ccc(-c2ccccc2F)c2cccnc12 | 0.779%
